Data reported in PubChem BioAssay (NCI).
Compounds without any hit were thinned out: in the full panel of roughly 83,000, 20% have a hit.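 Compound tested at a single concentration for 48 hours in 96-well plates; a percent growth value below 10 was scored as active.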 A number with no mark means an inactive call. Calls of active or inactive are those of the source.

Key:
Experiment in all cases: NCI-60 one-dose screen, 48 h (100 = growth as untreated, 0 = no growth, -100 = all killed)
[1] = tested on: SK-MEL-2 melanoma; conditions: 10 µM unless noted
[2] = tested on: EKVX NSCLC; conditions: 10 µM unless noted
[3] = tested on: SN12C renal; conditions: 10 µM unless noted
[4] = tested on: UO-31 renal; conditions: 10 µM unless noted
[5] = tested on: ACHN renal; conditions: 10 µM unless noted
[6] = tested on: CAKI-1 renal; conditions: 10 µM
[7] = tested on: A498 renal; conditions: 10 µM unless noted
[8] = tested on: CCRF-CEM leukemia; conditions: 10 µM unless noted
[9] = tested on: MOLT-4 leukemia; conditions: 10 µM unless noted

Structure (SMILES)	growth [1]	growth [2]	growth [3]	growth [4]	growth [5]	growth [6]	growth [7]	growth [8]	growth [9]
CCCCOc1nc2ccc(Cl)cc2cc1/C=C/C(=O)/C=C/c1ccc(Cl)cc1	101%	83.7%	92.1%	66.9%	81.5%	98.1%	92.4%	76.2%	71.5%
COc1cccc(-c2nc3sccn3c2-c2ccnc(NCCNC(=O)c3ccccc3)n2)c1	73.3%	106%	84.3%	53.8%	65.8%	84.4%	66.3%	52.5%	53.4%
COc1ccc(-c2nn(-c3ccc(NC(=O)c4cc(Cl)cc(Cl)c4)cc3)cc2-c2ccncc2)cc1Cl	49.9%	74.6%	85%	25%	63.6%	7.27% (active)	50.9%	54.8%	18.9%
COc1ccc(-c2nn(-c3ccc(NC(=O)Nc4ccc(Cl)c(Cl)c4)cc3)cc2-c2ccncc2)cc1Cl	-35.5% (active)	21.5%	20.5%	16.9%	14.8%	3.8% (active)	10.7%	12.6%	10.5%
Oc1ccccc1/C=N/c1ccccn1	97.8%	112%	116%	92.1%	106%	104%	89.5%	116%	102%
O=C(NCCNc1nccc(-c2c(-c3cccc(O)c3)nc3sccn23)n1)c1ccc(N2CCOCC2)c(C(F)(F)F)c1	66.7%	74%	76%	61.3%	60.8%	66.9%	47.8%	56.9%	57%
O=C(Nc1ccc(-n2ccc3c(NC(=O)c4ccccc4)ncnc32)cc1)c1ccc(Cl)c(C(F)(F)F)c1	34.7%	47.7%	22%	32.7%	27.6%	34.8%	80.1%	7.36% (active)	4.17% (active)
O=C(NCCNc1nccc(-c2c(-c3cccc(O)c3)nc3sccn23)n1)Nc1cccc(C(F)(F)F)c1	54.4%	91.2%	70.7%	75.2%	85.1%	90.3%	111%	23.1%	59.8%
O=C1c2ccccc2OC=C(c2ccccc2)N1CCCCNc1ccc(F)cc1	89.2%	96.8%	77.4%	53.5%	97.5%	85.8%	98.3%	63.7%	48.4%
Nc1nccc2c1ccn2-c1ccc(NC(=O)c2ccc(N3CCOCC3)c(C(F)(F)F)c2)cc1	35.3%	36.7%	48.8%	-41.2% (active)	24.3%	-25.3% (active)	-9.64% (active)	18.5%	-3.7% (active)
CCCCOc1nc2ccc(Cl)cc2cc1/C=C/C(=O)/C=C/c1ccc(OC)cc1	90.5%	110%	92.7%	84.4%	105%	99.1%	101%	87.2%	78%
CN1CCN(CC(=O)N(C)c2ccc(N=C(c3ccccc3)c3c(O)[nH]c4ccc(C#N)cc34)cc2)CC1	16.4%	63.4%	26.4%	23.9%	48.4%	20.2%	27%	15.8%	8.12% (active)
COCCNC(C(=O)c1ccccc1)c1ccccc1 (stereo not given)	107%	99.2%	100%	97.7%	106%	102%	88.4%	101%	98.6%
CSc1ccc(C(=O)C[n+]2cccc(C)c2)cc1	110%	100%	99.9%	97.4%	112%	102%	86.7%	99.8%	97%
CC(C)(C)C(=O)/C=c1/[nH]c(=O)/c(=C/c2ccccc2O)s1	67.6%	61.1%	58.2%	67.4%	74.5%	81.1%	–	57.8%	–
CN(C)c1ccc(/C=c2\s/c(=C\C(=O)C(C)(C)C)[nH]c2=O)cc1	102%	93.9%	99%	92.5%	100%	–	105%	101%	133%
Cc1ccc[n+](CC(=O)c2cccc3ccccc23)c1	106%	95.9%	102%	89.5%	103%	–	90%	101%	98%
Cc1cc(O[C@@H]2O[C@@H](C)[C@H](O)[C@@H](O)[C@H]2O)c2c3c(c(O[C@@H]4O[C@@H](C)[C@H](O)[C@@H](O)[C@H]4O)cc2c1)C(=O)c1c(O)cccc1C3=O	90.4%	76.7%	54.2%	11.7%	47.2%	60.3%	–	82.6%	68.8%
CC(C)(C)OC(=O)NCc1cccc(N=C=S)c1	41.9%	71.6%	69.6%	49.2%	61.5%	–	-11.6% (active)	3.13% (active)	-24.6% (active)
COc1ccc(C(=O)NC(=O)Nc2ccc3c(c2)NC(=O)/C3=C\c2[nH]c(C)c(C(=O)O)c2C)cc1	93.8%	81.7%	73%	80.4%	52.6%	–	95.9%	64%	25.2%
Nc1ncc(-c2ccc3ncnc(Nc4ccc(F)c(Cl)c4)c3c2)cn1	95%	40.8%	37.4%	12%	-74.2% (active)	–	23%	61.4%	80.4%
CCn1c(SCC(=O)c2ccc(Br)cc2)nnc1-c1cc2c([nH]c3ccccc32)c(-c2cccc(O)c2)n1	69.9%	67.2%	96.5%	70.4%	60.5%	83.7%	–	78.5%	–
O=[N+]([O-])c1cccc(C2c3ccccc3Oc3ccccc32)c1	107%	93.9%	99.9%	70.7%	89.1%	–	94.1%	88.6%	79.6%
CN(C)CCNc1nc2ccccc2c2c(=O)c3ccccc3sc12	-11% (active)	30.7%	32.1%	12.6%	7.03% (active)	–	-2.07% (active)	6.74% (active)	-4.55% (active)
COc1ccc(-c2nnc(SCC(=O)N3CCN(c4cc5c(cc4F)c(=O)c(C(=O)O)cn5C4CC4)CC3)o2)cc1OC	103%	102%	97.6%	93.7%	102%	97.1%	96.7%	82.6%	77.4%
Nc1ncnc2c1c(-c1ccc(Oc3ccccc3)cc1)nn2C[C@H]1SSC[C@H]1O	-75.1% (active)	6.97% (active)	20.7%	-3.37% (active)	10.3%	–	18.9%	11.1%	-2.47% (active)
CCN(CC)CCNC(=O)c1c(C)[nH]c(/C=C2\C(=O)Nc3cc(NC(=O)NC(=O)c4ccc(OC)cc4F)ccc32)c1C	128%	114%	97.3%	96.2%	38.2%	–	77.6%	42.4%	38.2%
CN(CCNCc1ccccn1)CCNCc1ccccn1	-2.1% (active)	23.8%	27.9%	-11.8% (active)	0.79% (active)	–	-91.9% (active)	10.7%	1.98% (active)
NS(=O)(=O)c1ccc(CCN2C(=O)/C(=C\c3ccc(Cl)cc3)C=C2c2ccc(Oc3ccccc3)cc2)cc1	73%	60.1%	78.2%	65.8%	72.3%	–	80.8%	81.4%	48.2%
